The values below come from the supplement of paper PMC9135407.

Values joined by “and” are separate entries in the source; they are usually repeats but may differ in a detail not shown here. Equal values may be shown once. Where a name gives a salt, the structure may show the parent alone. Screen size: about 5,800 compounds; about 620 (11%) showed activity. The sample holds actives, similar compounds and a random draw of the others, so the mix is not that of the screen. A number with no mark means an inactive call.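 The calls were made as follows: active = score above a cut-off or among the top three wells of a plate; in these data no inactive exceeds 0.85.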

In this experiment the test system is primary human hepatic stellate cells (donor 1). The experiment is described as follows: scaled lipid accumulation score (0 = DMSO-like, 1 = nortriptyline-like); higher = stronger HSC inactivation (lipid re-accumulation), active = hit call of the paper. The conditions noted are these: 48 h.
Setting [1] is: library stock concentration: 3.33 mM.
Setting [2] is: library stock concentration: 10 mM.
Setting [3] is: library stock concentration: 1 mM.
The mark [4] stands for this setting: library stock concentration: 80 uM.
The mark [5] stands for this setting: library stock concentration: 400 uM.
Setting [6] is: library stock concentration: 2 mM.

For `CNc1nc(Nc2cnn(C3CCN(C4COC4)CC3F)c2Cl)ncc1C(F)(F)F` (configuration not stated), the “scaled lipid accumulation score” value by setting is: under setting [1], not above -0.009; under setting [2], not above 0.

With `CCCCC(C)(O)CC=CC1C(O)CC(=O)C1CCCCCCC(=O)OC` (configuration not stated) [8-iso Misoprostol], the “scaled lipid accumulation score” value under setting [3] was not above 0.

In the case of `CCc1cncnc1N1CCN(Cc2nc3ccc(C(F)(F)F)cc3[nH]2)CC1`, the “scaled lipid accumulation score” value by setting is: under setting [4], not above 0; under setting [5], not above 0; under setting [6], not above 0; under setting [1], not above 0; under setting [2], 0.077 and 0.419 and ≤ 0.

Regarding `CN1CCN(c2nc3cc(C(F)(F)F)ccc3n3cccc23)CC1.O=C(O)/C=C\C(=O)O` [listing 1 of 2 here], under setting [2], the “scaled lipid accumulation score” value is 0.974 (active).

For `CN1CCN(c2nc3cc(C(F)(F)F)ccc3n3cccc23)CC1.O=C(O)/C=C\C(=O)O` [listing 2 of 2 here], the “scaled lipid accumulation score” value under setting [2] is 1.15 (active).

Regarding `CCCCC/C=C\C[C@@H](O)/C=C/c1cccc(C[C@@H](O)CCCCO)n1`, the “scaled lipid accumulation score” value (library stock concentration: 100 uM) is not above -0.021.

Consider `CCNC(=O)CCC/C=C\C[C@@H]1[C@@H](CC[C@@H](O)CCc2ccccc2)[C@H](O)C[C@@H]1O` [Latanoprost ethyl amide], for which the “scaled lipid accumulation score” value under setting [3] is not above 0.

As to `O=C1NCCc2[nH]c(-c3ccnc(-c4cnc5ccccc5c4)c3)cc21` [MK-2 Inhibitor III], the “scaled lipid accumulation score” value under setting [1] is not above 0.

For the compound `C=C[C@H]1CN2CC[C@H]1C[C@H]2[C@H](O)c1ccnc2ccc(OC)cc12` [Quinine], the “scaled lipid accumulation score” value (library stock concentration: 6.2 mM) was 0.205.

Consider `C=C[C@H]1CN2CC[C@H]1C[C@H]2[C@H](O)c1ccnc2ccc(OC)cc12` [Quinine HCl Dihydrate], for which the “scaled lipid accumulation score” value was 0.077 under setting [1] and 0.31 under setting [2].

As to `C=C[C@H]1CN2CC[C@H]1C[C@H]2[C@H](O)c1ccnc2ccc(OC)cc12` [Quinine sulfate], the “scaled lipid accumulation score” value runs as follows: (library stock concentration: 4.7 mM) 0.308; under setting [2], ≤ 0 and 0.364.

For `CC(C)[C@H](N)C(=O)OCC(CO)OCn1cnc2c(=O)nc(N)[nH]c21` (some centres not stated), the “scaled lipid accumulation score” value under setting [2] was 0.228.

Regarding `CCCCCCC[C@H](O)/C=C/[C@H]1[C@H](O)CC(=O)[C@@H]1C/C=C\CCCC(=O)O` [20-ethyl Prostaglandin E2], the “scaled lipid accumulation score” value under setting [3] was not above 0.

As to `CC(CCCO)C1CCC2C3C(O)CC4CC(=O)CCC4(C)C3CC(O)C12C` (configuration not stated) [3-keto Petromyzonol], the “scaled lipid accumulation score” value under setting [3] is not above 0.

`CN(C)CCOC(=O)COc1ccc(Cl)cc1` [Centrophenoxine hydrochloride]: the “scaled lipid accumulation score” value under setting [2] is 0.032.

`CN(C)CCOc1ccc(C(=C(CCCl)c2ccccc2)c2ccccc2)cc1.O=C(O)CC(O)(CC(=O)O)C(=O)O` [Toremifene Citrate]: the “scaled lipid accumulation score” value under setting [2] was 1.23 (active).

Turning to `CN(C)CCOc1ccc(/C(=C(/CCCl)c2ccccc2)c2ccccc2)cc1` [Toremifene], where the note is “library stock concentration: 4.9 mM”, the “scaled lipid accumulation score” value is 0.264.

`CC/C(=C(\c1ccccc1)c1ccc(OCCN(C)C)cc1)c1ccccc1` [Tamoxifen]: the “scaled lipid accumulation score” value by setting is: under setting [2], 0.674 and 0.394; (library stock concentration: 13.5 mM) 0.777.

`CC/C(=C(\c1ccccc1)c1ccc(OCCN(C)C)cc1)c1ccccc1` [Tamoxifen citrate]: the “scaled lipid accumulation score” value is 0.372. The “scaled lipid accumulation score” value (library stock concentration: 3.5 mM) is 0.611. For the same compound, for the setting “library stock concentration: 5.4 mM”, the “scaled lipid accumulation score” value is 0.421. Also, the “scaled lipid accumulation score” value under setting [2] was 0.253 and 0.681 and 0.432.

In the case of `OCCOc1ccc(/C(=C(/CCCl)c2ccccc2)c2ccccc2)cc1` [Ospemifene], the “scaled lipid accumulation score” value is 0.069 under setting [1] and 0.171 under setting [2].

As for `CN(C)CCOc1ccc(/C(=C(/CCCl)c2ccccc2)c2ccccc2)cc1.O=C(O)CC(O)(CC(=O)O)C(=O)O`, the “scaled lipid accumulation score” value under setting [2] was 0.946 (active).

Regarding `CN(C)CCOC(=O)COc1ccc(Cl)cc1` [Meclofenoxate hydrochloride], the “scaled lipid accumulation score” value was not above 0. Also, the “scaled lipid accumulation score” value under setting [2] is not above -0.027.

`CN(C)CCOc1ccc(/C(=C(/CCCl)c2ccccc2)c2ccccc2)cc1` [Toremifene Citrate]: the “scaled lipid accumulation score” value under setting [1] is 0.112.

Regarding `CN(C)CCOc1ccc(/C(=C(/CCCl)c2ccccc2)c2ccccc2)cc1`, the “scaled lipid accumulation score” value under setting [2] is not above 0.

Consider `CN(C)CCOC(=O)COc1ccc(Cl)cc1` [Meclofenoxate (Centrophenoxine) HCl], for which the “scaled lipid accumulation score” value is not above 0 under setting [1] and 0.043 under setting [2].

On to `CC/C(=C(\c1ccccc1)c1ccc(OCCN(C)C)cc1)c1ccccc1` [Tamoxifen Citrate], for which the “scaled lipid accumulation score” value was 0.368 under setting [1] and 0.579 under setting [2].

Consider `O=C(O)CSCC(=O)NC1CCSC1=O` (configuration not stated), for which the “scaled lipid accumulation score” value under setting [2] is not above 0.

On to `O=C(O)CSCC(=O)NC1CCSC1=O` (configuration not stated) [Erdosteine], for which the “scaled lipid accumulation score” value was not above 0 under setting [1] and not above 0 under setting [2].

As for `CC(C)OC(=O)CCC/C=C/C[C@@H]1[C@@H](/C=C/[C@H](O)CCc2ccccc2)[C@H](O)C[C@@H]1O`, the “scaled lipid accumulation score” value under setting [3] was not above 0.

As for `C1CNCCN1` [Piperazine], the “scaled lipid accumulation score” value runs as follows: under setting [2], not above 0; (library stock concentration: 23.2 mM) 0.066.

For `O=C(O)CCCCC(CCSCc1ccccc1)SCc1ccccc1` (configuration not stated), the “scaled lipid accumulation score” value was not above 0 under setting [1] and not above 0 under setting [2].

Turning to `CCCC[C@@H](C=O)NC(=O)[C@H](CC(C)C)NC(=O)[C@H](CC(C)C)NC(C)=O`, where the note is “library stock concentration: 13 mM”, the “scaled lipid accumulation score” value was 0.811.

Consider `CC(C)c1ccc(NC(=O)Cn2cnc3c2c(=O)n(C)c(=O)n3C)cc1`, for which the “scaled lipid accumulation score” value reads like this: under setting [1], not above 0; under setting [2], not above 0.

`CCCCC/C=C\C/C=C\CCCCCCCC(=O)OCC` [Linoleic Acid ethyl ester]: the “scaled lipid accumulation score” value under setting [3] is not above 0.

As for `COc1ccc(Nc2nccc(NCCO)n2)cc1` [Cardiogenol C (hydrochloride)], the “scaled lipid accumulation score” value under setting [3] was not above 0.

As to `OCCCNc1cc(-c2ccnc(Nc3cccc(Cl)c3)n2)ccn1` [listing 1 of 2 here], the “scaled lipid accumulation score” value under setting [2] was 0.957 (active).

With `OCCCNc1cc(-c2ccnc(Nc3cccc(Cl)c3)n2)ccn1` [listing 2 of 2 here], the “scaled lipid accumulation score” value reads like this: under setting [4], 0.137; under setting [5], 0.324; under setting [6], 0.587.

Turning to `COc1ccc(Nc2nccc(NCCO)n2)cc1` [Cardiogenol C hydrochloride], under setting [2], the “scaled lipid accumulation score” value was not above 0.

Turning to `C[C@@]1(c2cc(-c3cncnc3)c(F)cc2F)CCSC(N)=N1`, the “scaled lipid accumulation score” value is not above 0 under setting [1] and not above 0 under setting [2].

On to `CCCCCCCCCCC/C=C\C/C=C\CCCC(=O)O` [Eicosa-5,8-dienoic acid (20:2 n-12)], for which the “scaled lipid accumulation score” value under setting [3] was not above -0.021.

Consider `COc1cc(C(C)=O)ccc1OCCCN1CCC(c2noc3cc(F)ccc23)CC1` [Iloperidone], for which the “scaled lipid accumulation score” value reads like this: under setting [1], 0.045; under setting [2], 0.477.

Take `COc1cc(C(C)=O)ccc1OCCCN1CCC(c2noc3cc(F)ccc23)CC1`: under setting [2], the “scaled lipid accumulation score” value is 0.933 (active).

Take `Cc1nc2n(c(=O)c1CCN1CCC(c3noc4cc(F)ccc34)CC1)CCCC2O` (configuration not stated) [Paliperidone]: the “scaled lipid accumulation score” value under setting [2] was 0.223.

In the case of `C[Se]CC[C@H](N)C(=O)O`, under setting [2], the “scaled lipid accumulation score” value was not above 0.

On to `COc1ccc(N(C(=O)Nc2c(C)cccc2C)c2cc(Nc3ccc(N4CCN(C)CC4)cc3)ncn2)c(OC)c1`, for which the “scaled lipid accumulation score” value is not above -0.016 under setting [4], 0.184 under setting [5] and 0.849 under setting [6].

Turning to `Cc1ccc(-c2ccc3c(ccc4sc5c(c43)NC[C@@H](C)NC5=O)n2)cn1` [listing 1 of 2 here], the “scaled lipid accumulation score” value under setting [4] was not above -0.001, the “scaled lipid accumulation score” value under setting [5] was not above -0.001 and the “scaled lipid accumulation score” value under setting [6] was 0.744.

As to `Cc1ccc(-c2ccc3c(ccc4sc5c(c43)NC[C@@H](C)NC5=O)n2)cn1` [listing 2 of 2 here], the “scaled lipid accumulation score” value under setting [2] was 1.28 (active).

For `CN(C)CC(c1ccc(O)cc1)C1(O)CCCCC1` (configuration not stated), the “scaled lipid accumulation score” value under setting [2] is not above 0.

For `CN(C)CC(c1ccc(O)cc1)C1(O)CCCCC1` (configuration not stated) [Desvenlafaxine], the “scaled lipid accumulation score” value was not above 0 under setting [1] and not above -0.001 under setting [2].

Consider `CN(C)CC(c1ccc(O)cc1)C1(O)CCCCC1` (configuration not stated) [Desvenlafaxine Succinate], for which the “scaled lipid accumulation score” value under setting [1] was not above 0 and the “scaled lipid accumulation score” value under setting [2] is not above -0.001.

In the case of `Cc1ccc(NC(=O)C(C)C)cc1C1CCN(Cc2ccc(Oc3ccc(F)c(F)c3)cc2)CC1.Cl`, the “scaled lipid accumulation score” value under setting [2] was 1.29 (active).

Turning to `CC(=O)c1ccc(N2CCOCC2)cc1O` [DNA-PK Inhibitor III], under setting [1], the “scaled lipid accumulation score” value is not above 0.

Turning to `N[C@@H](CCC(=O)N[C@@H](CSN=O)C(=O)NCC(=O)O)C(=O)O` [S-Nitrosoglutathione], the “scaled lipid accumulation score” value under setting [2] was not above -0.032.

Turning to `Cc1cc2nc3c(=O)[nH]c(=O)nc-3n(CC(O)C(O)C(O)COP(=O)(O)O)c2cc1C` (configuration not stated), under setting [2], the “scaled lipid accumulation score” value is not above 0.

As to `COC(=O)C1=C(C)NC(C)=C(C(=O)OC2CCCN(Cc3ccccc3)C2)C1c1cccc([N+](=O)[O-])c1` (configuration not stated) [Benidipine HCl], the “scaled lipid accumulation score” value under setting [1] was 0.027 and the “scaled lipid accumulation score” value under setting [2] is 0.476.

For the compound `CC1=C(C(=O)OC2CCCCC2)C(c2ccc([N+](=O)[O-])cc2)C2=C(CC(C)(C)CC2=O)N1` (configuration not stated) [listing 1 of 2 here], the “scaled lipid accumulation score” value under setting [1] was 0.763.

Consider `CC1=C(C(=O)OC2CCCCC2)C(c2ccc([N+](=O)[O-])cc2)C2=C(CC(C)(C)CC2=O)N1` (configuration not stated) [listing 2 of 2 here], for which the “scaled lipid accumulation score” value under setting [2] was 0.997 (active).

Turning to `COC(=O)C1=C(C)NC(C)=C(C(=O)OC2CCCN(Cc3ccccc3)C2)C1c1cccc([N+](=O)[O-])c1` (configuration not stated), under setting [2], the “scaled lipid accumulation score” value is 0.032.

Turning to `CCCCCCOc1ccccc1C(N)=O` [Exalamide], the “scaled lipid accumulation score” value under setting [2] was not above -0.027.

On to `CNCCCCOc1ccccc1Cc1ccccc1` [Bifemelane], for which the “scaled lipid accumulation score” value under setting [2] was 1.08 (active).

In the case of `COC(=O)c1c(C)[nH]c(C)c1C(=O)c1ccccc1Cc1ccccc1`, the “scaled lipid accumulation score” value under setting [2] was 0.13 and 0.001.

Regarding `CNCCCCOc1ccccc1Cc1ccccc1.Cl` [Bifemelane hydrochloride], the “scaled lipid accumulation score” value under setting [2] was 1.41 (active).

`CCOC(=O)c1c(Cc2cccc(Cl)c2)[nH]c2c1cc(O)c1ccccc12`: under setting [3], the “scaled lipid accumulation score” value was not above 0.

Consider `CC/C=C\C/C=C\C/C=C\CCCCCCCC(=O)NCCO` [.alpha.-Linolenoyl Ethanolamide], for which, under setting [3], the “scaled lipid accumulation score” value was 0.006.

Regarding `CCOc1nc(NC(=O)Cc2cc(OC)ccc2OC)cc(N)c1C#N` [JNK Inhibitor VIII], the “scaled lipid accumulation score” value under setting [1] was not above 0.

For `CNc1cc(OC)c(C(=O)NC2CCN(Cc3ccccc3)C2C)cc1Cl` (configuration not stated) [Nemonapride], the “scaled lipid accumulation score” value under setting [2] is 0.728.

For the compound `NC(=O)Nc1sc(-c2ccccc2)cc1C(N)=O` [IKK-2 Inhibitor VI], the “scaled lipid accumulation score” value under setting [1] is not above 0.
